This passage reports Potency results from PubChem BioAssay AID588382 (National Center for Advancing Translational Sciences (NCATS), 2011).

About 150 (12%) of roughly 1,300 compounds were called active. Entries that show only a call come without a potency. Another 30% or so got no clear call; they are omitted. Calls follow the shape of the dose curve; as a rule, active = well fitted cell-killing curve with a large enough effect; inconclusive = small, poorly fitted or top-dose-only effect, or effect the other way; inactive = flat fitted curve, though single readings scatter. Only a selection was taken, and actives are over-represented in it overall.
Potency is read from the fitted curve at half-maximal effect.

This test can be described thus: qHTS of small molecules that selectively kill Giardia lamblia: Hit Validation in HepG2 cytotox.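 Also: compound exposure lasted overnight at 37 deg C; nearly all actives have a fitted effect of over 55% in size.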 The following applies: cell viability; Potency: HepG2 cytotoxicity; series mostly up to 38.3 µM. A digest of the protocol:
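HepG2 cells seeded and incubated overnight at 37 deg C, then 23 nL compound added by pintool and incubated overnight at 37 deg C. Viability read as ATP luminescence with ATPLite after 15 min at room temperature.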
(In general: In qHTS, concentration-response curves come from the screen itself.)
With `COc1ccccc1NC(=O)C(=O)N/N=C/c1ccc([N+](=O)[O-])s1`, the Potency entry is “inactive”.
Regarding `COc1ccc(-n2nc([N+](=O)[O-])c(=NCCc3ccccc3)n2O)cc1`, the Potency entry is “inactive”.
With `O=C(Nc1ccc(Cc2ccncc2)cc1)c1ccc([N+](=O)[O-])o1` the figure was 6.56 µM (active).
As for `O=C(CC12CC3CC(CC(C3)C1)C2)N/N=C/c1ccc([N+](=O)[O-])o1`, the Potency was 16.5 µM (active).
Under `O=C1N=C(N2CCCCC2)S/C1=C\c1ccc(Br)cc1` stands “inactive”; under `CCOC(=O)N1C(C)CN(/[N+]([O-])=N/Oc2ccc([N+](=O)[O-])cc2[N+](=O)[O-])CC1C` (stereo not drawn), “inactive”; under `CCCCC12CN3CC(C)(CN(C1)C3c1ccc([N+](=O)[O-])o1)C2=O` (stereo not drawn), “inactive”.
For the molecule `O=c1c2c([N+](=O)[O-])cc([N+](=O)[O-])cc2nc2ccccn12`, the Potency result was “inactive”.
`CC(OC(=O)c1ccc([N+](=O)[O-])s1)C(=O)NC1CCCCC1C` (stereo not drawn): the Potency entry is “inactive”.
Regarding `O=C(Nc1ncccn1)c1ccc([N+](=O)[O-])o1`, the Potency entry was “inactive”.
As to `Cc1cc2[nH]c3c(c[n+](C)c4ccccc34)c2cc1C`, the Potency was 3.29 µM (active).
Consider `COc1ccc(-n2nc([N+](=O)[O-])c(=NCCc3ccc(OC)c(OC)c3)n2O)cc1`, for which the Potency result was “inactive”.
As for `COc1ccc(C(=O)c2c3ccccc3[n+]([O-])n2CCCN)cc1`, the Potency entry was “inactive”.
Turning to `CN(C)C(=O)COC(=O)c1cccc(S(=O)(=O)N2CC3(C)CC2CC(C)(C)C3)c1` (stereo not drawn), the Potency result is “inactive”.
With `COc1cc(/C=C2\COC/C(=C\c3cc(OC)c(OC)c(OC)c3)C2=O)cc(OC)c1OC` the figure was 2.33 µM (active); with `COc1cc(/C=C/c2ccc3cccc(OC)c3n2)c(O)c([N+](=O)[O-])c1`, “inactive”; with `COc1ccc(C(CNC(=O)c2oc3cc(Br)ccc3c2C)N2CCCCC2)cc1` (stereo not drawn), “inactive”.
As for `Cc1cc(C)cc(N=c2c([N+](=O)[O-])nn(-c3cccc(Cl)c3)n2O)c1`, the Potency entry was “inactive”.
Turning to `O=C(Nc1ccc2c(c1)OCCO2)c1cc(-c2ccccn2)nc2ccc(Br)cc12`, the Potency result is “inactive”.
With `Cc1ccc(S(=O)(=O)N2CC(C(=O)O)=CC[C@H]2c2ccc(Cl)cc2)cc1` the entry was “inactive”; with `O=c1cc[nH]c2ccc([N+](=O)[O-])cc12`, “inactive”; with `CCCC(=O)N1CCN(c2ccc(NC(=O)c3ccc([N+](=O)[O-])o3)cc2)CC1`, 3.29 µM (active).
Under `NC(=S)NN=C1CCCCCCCC1` stands “inactive”; under `O=[N+]([O-])c1cn(-c2nc(-c3ccco3)cc(C(F)(F)F)n2)cn1`, “inactive”; under `Cc1cccc(NC(=O)CN2C(=O)S/C(=C\c3ccc(O)c([N+](=O)[O-])c3)C2=O)c1`, “inactive”.
Turning to `O=C(Nc1ccc(N2CCN(C(=O)c3ccccc3)CC2)cc1)c1ccc([N+](=O)[O-])o1`, the Potency is 4.65 µM (active).
Turning to `CCN(CCCNC(=O)c1nn(C)c2c1CS(=O)(=O)c1ccccc1-2)Cc1ccccc1`, the Potency result was “inactive”.
As for `CC1(C)Oc2cc3oc(-c4cc(O)cc(O)c4)cc3cc2CC1O` (stereo not drawn), the Potency is 5.85 µM (active).
Turning to `CCS(=O)(=O)CCn1c([N+](=O)[O-])cnc1C`, the Potency entry is “inactive”.
As to `CCc1cccc(NC(=O)CCCSc2nc3ccccc3[nH]2)c1`, the Potency is 16.5 µM (active).
As for `COC(=O)c1ccc2cc(OC)cc([N+](=O)[O-])c2n1`, the Potency entry was “inactive”.
With `O=C(COc1cccnc1[N+](=O)[O-])Nc1c(Cl)cccc1Cl`, the Potency result was “inactive”.
Turning to `O=C(Nc1ccc(-c2nc3ncccc3o2)cc1)c1ccc([N+](=O)[O-])o1`, the Potency is 4.65 µM (active).
For `O=C1NCCN1c1ncc([N+](=O)[O-])s1`, the Potency result is “inactive”.
For `Cc1ccc([C@@H]2CC=C(C(=O)O)[C@H](c3ccccc3)N2S(=O)(=O)c2ccc(C)cc2)cc1`, the Potency result was “inactive”.
`COc1cc(C2CC(=O)Oc3cc(C)c(Cl)c(C)c32)cc(OC)c1OC` (stereo not drawn): the Potency entry was “inactive”.
Turning to `COc1cc2c(c3oc(-c4ccccc4)cc(=O)c13)C=CC(C)(C)O2`, the Potency result was “inactive”.
In the case of `O=C(Nc1cccc(NC(=O)c2ccccc2Cl)c1)c1ccc([N+](=O)[O-])o1`, the Potency was 2.61 µM (active).
In the case of `CCOC(=O)C1=C(C)N=c2s/c(=C/c3cccc([N+](=O)[O-])c3O)c(=O)n2C1c1cc(OC)c(OC)c(OC)c1` (stereo not drawn), the Potency result was “inactive”.
Under `O=[N+]([O-])c1nn(-c2ccccc2)[n+]([O-])c1N1CCN(c2ccccc2F)CC1` stands “inactive”; under `Cc1ccc(C(C(=O)NCc2ccco2)N(C(=O)CNC(=O)c2cccs2)c2c(C)cccc2C)cc1` (stereo not drawn), “inactive”.
Turning to `O=[N+]([O-])c1nn(-c2ccc3c(c2)OCCO3)n(O)c1=NCCCO`, the Potency entry was “inactive”.
On to `CCOc1ccc2nc(NC(=O)c3c([N+](=O)[O-])cnn3CC)sc2c1`, for which the Potency result is “inactive”.
Turning to `O=[N+]([O-])c1ccc(-c2nc(C(Cl)Cl)c3ccccc3n2)cc1`, the Potency result was “inactive”.
With `CCCc1ccc(-c2cc(C(=O)N/N=C/c3ccc([N+](=O)[O-])o3)c3ccccc3n2)cc1` the figure was 3.29 µM (active); with `CC(NC(=O)COc1cccnc1[N+](=O)[O-])c1ccc(F)cc1` (stereo not drawn), “inactive”.
For the molecule `CC1C/C(=C/c2ccncc2)C(=O)/C(=C/c2ccncc2)C1` (stereo not drawn), the Potency is 2.07 µM (active).
With `CCC(C(=O)OC)n1c(-c2ccccc2)nc2ccccc2c1=O` (stereo not drawn) the entry was “inactive”; with `COCCNc1cc(NCCOC)c([N+](=O)[O-])cc1[N+](=O)[O-]`, “inactive”.
`N#CC1C=Cc2c(ccc3ccccc23)N1C(=O)c1ccccc1` (stereo not drawn): the Potency result is “inactive”.
With `NC(=O)c1oc2ccccc2c1NC(=O)c1ccc([N+](=O)[O-])o1` the figure was 2.61 µM (active); with `CNc1nnc(-c2ccc(N(C)C)cc2)s1`, 4.14 µM (active); with `Cc1nc2c(N=Nc3ccccc3F)c(N)nn2c(N)c1C#N`, “inactive”.
As for `Cc1cccc(N=Nc2c(C)c(C#N)c(O)[nH]c2=O)c1`, the Potency result was “inactive”.
Under `CC(=O)c1c(C)n([O-])c2ccc(C)cc2[n+]1=O` stands “inactive”.
Turning to `N#Cc1sc(NCc2cccc(Cl)c2)nc1Cl`, the Potency result was “inactive”.
On to `Cc1cc(C(=O)COc2cccnc2[N+](=O)[O-])c(C)n1Cc1cccs1`, for which the Potency entry is “inactive”.
As for `COc1ccc2c(c1)C1OCCC1C(c1ccco1)N2` (stereo not drawn), the Potency is 10.4 µM (active).
As for `O=[N+]([O-])c1ccc(/C=C/c2ccnc3ccccc23)c([N+](=O)[O-])c1`, the Potency entry was “inactive”.
With `COC(=O)c1sc(NC(=O)c2ccc([N+](=O)[O-])o2)c(C#N)c1C` the entry was “inactive”.
For the molecule `COc1ccc2nc(C)cc(N/N=C/c3ccc(F)cc3)c2c1`, the Potency is 2.33 µM (active).
`CC(=O)Oc1ccc2c(=O)c(Oc3ccccc3[N+](=O)[O-])coc2c1`: the Potency result is “inactive”.
With `COc1ccc(N2CCCC2)c(NC(=O)c2ccc([N+](=O)[O-])o2)c1`, the Potency entry is “inactive”.
Take `CCOC(=O)N/N=C\c1ccc([N+](=O)[O-])o1`: the Potency result is “inactive”.
In the case of `CN(C)c1ccc(N=Nc2ccccc2C(=O)O)cc1`, the Potency result is “inactive”.
In the case of `CN1CCN(c2ccc(NC(=O)c3ccc([N+](=O)[O-])o3)cc2Cl)CC1`, the Potency was 3.69 µM (active).
In the case of `Clc1ccc2c(N/N=C/c3ccccc3Br)ccnc2c1`, the Potency is 14.7 µM (active).
Take `C=CCNC(=O)c1ccccc1NC(=O)COc1ccccc1`: the Potency result was “inactive”.
In the case of `Cc1ccccc1-c1nc2c(=O)n(C)c(=O)nc-2n(C)n1`, the Potency was 3.29 µM (active).
Under `COc1cc(/C=C/c2ccc3cccc(OC)c3n2)c(OC(C)=O)c([N+](=O)[O-])c1` stands “inactive”; under `COc1ccccc1CNC(=O)CSc1ccsc1[N+](=O)[O-]`, “inactive”.
With `NCCCn1c(C(=O)c2ccc(Cl)cc2)c2ccc(C(F)(F)F)cc2[n+]1[O-]`, the Potency entry is “inactive”.
On to `CCOC(=O)c1c(C)[nH]c(C)c1S(=O)(=O)N1CCN(c2ccc([N+](=O)[O-])cc2)CC1`, for which the Potency result is “inactive”.
In the case of `O=c1/c(=C/c2ccc(O)c([N+](=O)[O-])c2)sc2nc3ccccc3n12`, the Potency entry was “inactive”.
Regarding `CC(=O)c1sc(NC(=O)c2ccc(C)c(C)c2)nc1C`, the Potency result is “inactive”.
On to `COc1ccc(C(=O)COC(=O)c2ccccc2NS(=O)(=O)c2ccc(O)c([N+](=O)[O-])c2)cc1`, for which the Potency result was “inactive”.
`CC(C)C(=O)N1CCN(c2ccc(NC(=O)c3ccc([N+](=O)[O-])o3)cc2)CC1`: the Potency was 5.85 µM (active).
As for `CCC(=O)N1CCN(c2ccc(Cl)cc2NC(=O)c2ccc([N+](=O)[O-])o2)CC1`, the Potency entry was “inactive”.
Turning to `CC(=O)c1c(C)n([O-])c2cc(C)ccc2[n+]1=O`, the Potency entry is “inactive”.
`CC1(C)CC(N=c2cc(-c3ccccc3)oc3ccc(Cl)cc23)CC(C)(C)N1`: the Potency was 8.26 µM (active).
With `COc1nn(C(C)C(=O)N2N=C(C(F)F)CC2(O)C(F)F)cc1[N+](=O)[O-]` (stereo not drawn), the Potency result is “inactive”.
Regarding `COc1cc(SC)ccc1C(=O)Nc1nc2ccccc2[nH]1`, the Potency is 2.07 µM (active).
As to `NC(=O)c1ccc(Nc2ccc([N+](=O)[O-])cc2[N+](=O)[O-])cc1`, the Potency entry is “inactive”.
With `Cc1[nH]c2ccccc2c1C(=O)C(C)OC(=O)c1ccc([N+](=O)[O-])o1` (stereo not drawn) the entry was “inactive”.
With `Cc1cc(N/N=C/c2ccc([N+](=O)[O-])o2)nc2ccccc12` the entry was “inactive”; with `CC(=O)NC(Cc1ccccc1F)C(=O)NC1CCN(c2ncccc2[N+](=O)[O-])CC1` (stereo not drawn), “inactive”; with `CC(=O)Nc1nc(-c2cc([N+](=O)[O-])cs2)cs1`, “inactive”.
Consider `CN(Cc1ccccc1)C(=O)c1ccc([N+](=O)[O-])o1`, for which the Potency result is “inactive”.
With `CC(=O)N1CCN(c2ccc(S(C)(=O)=O)cc2[N+](=O)[O-])CC1` the entry was “inactive”; with `O=[N+]([O-])c1ccc(/C=N/Nc2ncccc2[N+](=O)[O-])s1`, “inactive”.
With `Cc1ccc(C2=NCCn3c2c2ccc([N+](=O)[O-])cc2[n+]3[O-])cc1` the entry was “inactive”; with `O=C(Nc1ccc2oc(-c3cccnc3)nc2c1)c1ccc([N+](=O)[O-])o1`, 13.1 µM (active); with `CCc1ccc([C@@H]2CC=C(C(=O)O)[C@H](c3cccc(Cl)c3)N2S(=O)(=O)c2ccc(C)cc2)cc1`, “inactive”.
